This experiment in a line: NCI Yeast Anticancer Drug Screen. Data for the rad50EPP+ strain (AID 151).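 Further: 0% = growth of vehicle-treated control cultures.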 Conditions: S. cerevisiae rad50 mutant strain, active compounds read high. The procedure: Growth inhibition of yeast strains with defined genetic alterations is measured as a screen for potential anti-cancer activity. Selected strains with alterations in DNA damage repair or cell cycle control were exposed to compounds and growth inhibition was measured relative to vehicle treated controls. The strain used in this assay is rad50EPP+

Structures are written as SMILES. Compounds without any hit were thinned out: in the full panel of roughly 79,000, 15% have a hit. Values without a mark were called inactive. The source made the active and inactive calls. No stated cut-off is given here; in the data, active means growth inhibition above about 70%; inactive means the rest.

Consider `O=[N+]([O-])c1ccc(N/N=C/Cc2ccccc2)c([N+](=O)[O-])c1`, for which the growth inhibition is -2% (at 1.2 µM); 10% (at 3.7 µM); 24% (at 11.0 µM); 46% (at 33.0 µM); 57% (at 100.0 µM).

As to `CN(C)c1ccc(N=Nc2ccncc2)cc1`, the growth inhibition reads like this: (at 1.2 µM) 3%; (at 3.7 µM) 12%; (at 11.0 µM) 64%; (at 33.0 µM) 87% (active); (at 100.0 µM) 82% (active).

With `CC1=C(SCc2ccccc2)C(=O)c2ccccc2C1=O`, the growth inhibition is -28% (at 1.2 µM); -20% (at 3.7 µM); -4% (at 11.0 µM); 35% (at 33.0 µM); 59% (at 100.0 µM).

In the case of `O=C1C(=O)c2ccccc2C(O)=C1C(C1=C(O)c2ccccc2C(=O)C1=O)c1ccc(Cl)cc1`, the growth inhibition (at 1.2 µM) is 7%; the growth inhibition (at 3.7 µM) was 28%; the growth inhibition (at 11.0 µM) was 51%; the growth inhibition (at 33.0 µM) is 48%; the growth inhibition (at 100.0 µM) was 30%.

As for `Nc1ncc(-c2ccc(Br)cc2)s1`, the growth inhibition by setting is: (at 1.2 µM) 19%; (at 3.7 µM) 29%; (at 11.0 µM) 47%; (at 33.0 µM) 93% (active); (at 100.0 µM) 97% (active).

Turning to `CCCCOP(=O)(CCCP(=O)(OCCCC)OCCCC)OCCCC`, the growth inhibition reads like this: (at 1.2 µM) -4%; (at 3.7 µM) -4%; (at 11.0 µM) -3%; (at 33.0 µM) -3%; (at 100.0 µM) -2%.

Consider `CNCCCNc1c2ccccc2nc2cccc([N+](=O)[O-])c12`, for which the growth inhibition by setting is: (at 1.2 µM) 43%; (at 3.7 µM) 89% (active); (at 11.0 µM) 96% (active); (at 33.0 µM) 97% (active); (at 100.0 µM) 98% (active).

As to `COc1ccc(/C=C2\NC(=S)N(/C=C3\C(=O)Oc4ccccc4C3=O)C2=O)cc1`, the growth inhibition runs as follows: (at 1.2 µM) -2%; (at 3.7 µM) -3%; (at 11.0 µM) -1%; (at 33.0 µM) -1%; (at 100.0 µM) -2%.
